ELG1 repair inh = blocks ELG1-dependent DNA repair in HEK293T cells; Potency, µM (series often up to 46.1 µM), actives largely listed as inhibitors; hit rate 2.3% among 330,000; AID 504467; HEK293T ELG1-luciferase reporter, luminescence, 16 h; DNA damage induced by 5-fluorouridine; also: nearly all actives have a fitted effect of over 55% in size
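Cells (2,000 per well) received 5-fluorouridine plus test compound or DMSO and were incubated 16 hr at 37 °C, 5% CO2. Luciferase activity was read by luminescence 30 min after ONE-Glo addition; signal suppression marked inhibition of damage-induced ELG1 function.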
ALOX12 inh = ALOX12 (human) lipoxygenase inhibition; hit rate 1.1% among 580,000; Potency, µM (top dose mostly 108 µM), actives largely listed as inhibitors; purified 12hLO, xylenol orange hydroperoxide absorbance; P18054
Target sequence (P18054 whole entry, looked up): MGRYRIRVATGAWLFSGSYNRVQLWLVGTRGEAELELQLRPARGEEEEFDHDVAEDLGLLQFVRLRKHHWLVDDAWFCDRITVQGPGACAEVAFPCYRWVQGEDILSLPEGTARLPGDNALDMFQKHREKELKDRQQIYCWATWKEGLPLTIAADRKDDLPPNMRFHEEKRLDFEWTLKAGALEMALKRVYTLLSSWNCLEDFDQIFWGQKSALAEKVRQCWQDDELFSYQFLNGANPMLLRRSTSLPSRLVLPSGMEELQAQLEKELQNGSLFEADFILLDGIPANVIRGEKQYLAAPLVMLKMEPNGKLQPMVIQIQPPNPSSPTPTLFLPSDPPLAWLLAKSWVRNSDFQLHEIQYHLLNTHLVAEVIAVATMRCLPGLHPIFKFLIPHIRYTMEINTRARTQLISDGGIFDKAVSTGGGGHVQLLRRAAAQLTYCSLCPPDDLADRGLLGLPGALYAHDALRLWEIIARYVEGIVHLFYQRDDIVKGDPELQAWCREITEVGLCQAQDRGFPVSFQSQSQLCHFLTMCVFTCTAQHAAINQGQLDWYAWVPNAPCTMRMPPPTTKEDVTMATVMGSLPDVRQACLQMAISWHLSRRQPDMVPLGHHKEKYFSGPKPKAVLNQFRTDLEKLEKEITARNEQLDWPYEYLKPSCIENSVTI
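Purified human 12hLO at 150 nM in 25 mM Hepes, 0.01% Triton X-100, pH 7.0, preincubated 15 min at room temperature with compound. Reaction started with 40 uM arachidonic acid, 30 min at room temperature. Hydroperoxide measured by Fe-xylenol orange, 573/405 nm absorbance ratio.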
DT40 TDP1 no CPT = qHTS for Inhibitors of human tyrosyl-DNA phosphodiesterase 1 (TDP1): qHTS in cells in absence of CPT; hit rate 15% among 420,000; AID 686978, 2013; DT40 Tdp1-/- hTDP1 cells, no CPT, ATP luminescence, 48 h; Potency, µM (titrated, usually from 46.2 µM), hits mostly inhibitors; also: nearly all actives have a fitted effect of over 55% in size
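Cells were dispensed at 400 per well, compounds added by pin tool, plates incubated ≥48 hr at 37 °C, then CellTiter-Glo added for 30 min at room temperature before luminescence reading. Line: DT40 Tdp1-/- complemented with hTDP1; camptothecin omitted.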
RORgamma inh = ROR gamma (mouse) transcription inhibition | Potency, µM (series often up to 53.6 µM), usual class: inhibitors | hit rate 5.4% among 310,000 | Drosophila S2 Gal4-RORgamma UAS-luciferase reporter, 20 h | P51450 | AID 2551; also: nearly all actives have a fitted effect of over 60% in size
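Stably transfected Drosophila Schneider cells are the test system, with ROR gamma fused to Gal4 and luciferase under UAS control; luminescence is read after 20 hr of 700 uM copper sulfate induction at ambient temperature.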
Gal4-VP16 FLuc = counter-screen for ROR gamma inhibitors: Gal4-VP16 reporter; Drosophila S2 Gal4-VP16 UAS-luciferase, luminescence, 20 h; Potency, µM (titrated, usually from 53.6 µM), hits mostly inhibitors; hit rate 3.5% among 310,000;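 also: Gal4-VP16 expression switched on by copper sulfate through the metallothionein promoter; nearly all actives have a fitted effect of over 50% in size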
TDP1 cell CPT = DT40-hTDP1 cell growth loss with CPT; AID 686979; hit rate 12% among 420,000; Potency, µM (highest dose often 46.2 µM), most hits filed as inhibitors; chicken DT40 Tdp1-/-;hTDP1 cells + 20 nM CPT, ATP luminescence, 48 h; also: nearly all actives have a fitted effect of over 55% in size
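Chicken DT40 Tdp1-/- cells complemented with human TDP1, 400 cells/well, exposed to compounds plus 20 nM camptothecin for at least 48 h at 37 C; viability read as ATP content by CellTiter-Glo luminescence.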
Numbers stand for hits; [ ] = another dose, or the depositor's remark. An excerpt weighted towards active compounds, which were near 15% of everything screened. Calls follow the shape of the dose curve; as a rule, active = well fitted curve in the direction sought with a large enough effect; inconclusive = small, poorly fitted or top-dose-only effect, or another doubt; inactive = no such curve, though single readings can be large; an effect the other way counts as inactive or inconclusive.

Screening Cc1c(Cl)cccc1NC(=O)c1noc2c1CCCCC2 returned ALOX12 inh inactive.
`CC(C)(O)CCC(O)[C@](C)(O)C1CC[C@@]2(O)C3=C/C(=N\O)[C@@H]4C[C@@H](O)[C@@H](O)C[C@]4(C)C3CC[C@]12C` (some centres not stated) gave ALOX12 inh inactive.
For CCOc1ccc(CCNC(=O)c2cnc3c(-c4ccc(F)cc4)c(C)nn3c2C)cc1OCC the results were ALOX12 inh inactive, DT40 TDP1 no CPT 18.4µM and TDP1 cell CPT 16.4µM.
`Cc1ccc(/C=C/c2onc(C)c2S(=O)(=O)N2CCC(C(=O)N3CCC(N(C)C(C)C)CC3)CC2)cc1` gave ALOX12 inh inconclusive, DT40 TDP1 no CPT 6.51µM and TDP1 cell CPT 5.17µM.
S=C(NCCCc1cnc[nH]1)NCCCN(Cc1ccc(Cl)cc1)c1ccc(-c2ccccc2)cn1 was read as DT40 TDP1 no CPT inactive and TDP1 cell CPT inconclusive.
O=C(O)Cn1cc2c(n1)CCCC2 was read as ELG1 repair inh inactive, ALOX12 inh 20µM, DT40 TDP1 no CPT inactive, RORgamma inh inactive, Gal4-VP16 FLuc inactive and TDP1 cell CPT inactive.
`Cc1cc(C)c2oc(C(=O)Nc3cccnc3)cc(=O)c2c1` gave ALOX12 inh inactive.
For c1ccc2c(N3CCOCC3)nc(-c3ccncc3)nc2c1 the results were ELG1 repair inh 6.5µM, ALOX12 inh inactive, DT40 TDP1 no CPT 15µM, RORgamma inh inactive, Gal4-VP16 FLuc inactive and TDP1 cell CPT inconclusive.
`CCCNC(=O)C1(C)CCN(Cc2ccc(-c3ccccc3)o2)C1` (configuration not stated) gave ALOX12 inh inconclusive, DT40 TDP1 no CPT inconclusive and TDP1 cell CPT 23µM.
Screening NC(=O)c1ccc(NC(=O)COc2cccc3c2CCNC3=O)cc1 returned ELG1 repair inh inactive, ALOX12 inh inconclusive, DT40 TDP1 no CPT inactive and TDP1 cell CPT inactive.
Screening Cc1ccc(C)c([S+](=O)([O-])c2nnn3c2nc(NC2CCCC2)c2ccccc23)c1 returned ALOX12 inh inactive[6.33 µM].
Screening Cc1csc(NC(=O)c2ccc3c(=O)n4c(nc3c2)CCCCC4)n1 returned ELG1 repair inh inconclusive, ALOX12 inh inactive, DT40 TDP1 no CPT inconclusive, RORgamma inh inconclusive, Gal4-VP16 FLuc inactive and TDP1 cell CPT inactive.
`Nc1cccc(-c2nc3cc(S(=O)(=O)c4ccc5oc(-c6cccc(N)c6)nc5c4)ccc3o2)c1` gave ELG1 repair inh inactive, ALOX12 inh inactive, DT40 TDP1 no CPT inconclusive, RORgamma inh 4.5µM, Gal4-VP16 FLuc 5µM and TDP1 cell CPT 8.2µM.
CCCCOC(=O)COc1ccc2c(=O)c(Oc3ccc(CC)cc3)c(C(F)(F)F)oc2c1 was read as ALOX12 inh inactive.
For COc1ccc(C2=NNC(=O)C2(C)Br)cc1 (configuration not stated) the results were ALOX12 inh 45µM, DT40 TDP1 no CPT inconclusive and TDP1 cell CPT inactive.
`CCn1c(COc2ccc(C)cc2)nc2ccccc21` gave ELG1 repair inh inconclusive, ALOX12 inh inactive, DT40 TDP1 no CPT inconclusive, RORgamma inh 8.9µM, Gal4-VP16 FLuc inconclusive and TDP1 cell CPT inconclusive.
CCOC(=O)c1c(C)[nH]c(C(=O)N/N=C/c2cccc(OC)c2)c1C was read as ELG1 repair inh inconclusive, ALOX12 inh inactive, DT40 TDP1 no CPT 15µM, RORgamma inh inconclusive, Gal4-VP16 FLuc inactive and TDP1 cell CPT inconclusive.
`O=c1c2c3c(sc2ncn1-c1ccccc1)CCCC3` gave ALOX12 inh inactive.
For CC(Oc1ccccc1)C(=O)Nc1ccc(NC(=O)c2ccccc2)cc1 (configuration not stated) the results were ELG1 repair inh inactive, ALOX12 inh inconclusive, DT40 TDP1 no CPT inactive, RORgamma inh inactive, Gal4-VP16 FLuc inactive and TDP1 cell CPT inactive.
CCc1cc(-c2n[nH]c(C)c2-c2ccc3c(c2)OCCO3)c(O)cc1O was read as ALOX12 inh inconclusive, RORgamma inh 13µM and Gal4-VP16 FLuc inconclusive.
COc1cccc(NS(=O)(=O)c2ccc3c(c2)CCCN3C(=O)C2CCC2)c1 was read as ALOX12 inh inconclusive, DT40 TDP1 no CPT inconclusive and TDP1 cell CPT 23µM.
Cc1cc(CNC(=O)C(C)n2cc([N+](=O)[O-])cn2)c2ccccc2n1 (configuration not stated) was read as ELG1 repair inh inactive, ALOX12 inh inactive, DT40 TDP1 no CPT 20.6µM, RORgamma inh inactive, Gal4-VP16 FLuc inactive and TDP1 cell CPT inconclusive.
COCC(=O)N1CCC2(CC1)CN(Cc1cnc(C(C)C)nc1)CCN2C was read as ALOX12 inh inactive.
Screening Cc1cccc(C)c1Nc1n[nH]c(=S)s1 returned ALOX12 inh inconclusive, DT40 TDP1 no CPT inconclusive and TDP1 cell CPT inactive.
O=C(c1ccc(COc2ccccc2Br)cc1)N1CCCCCC1 was read as ELG1 repair inh inactive, ALOX12 inh inactive, DT40 TDP1 no CPT 16µM, RORgamma inh inactive, Gal4-VP16 FLuc inactive and TDP1 cell CPT inconclusive.
Screening Cc1ccccc1-c1nc2ccc(Cl)cc2c(=O)o1 returned ALOX12 inh inactive.
Screening CC(=O)Nc1ccc(-c2ccnc3c2CC(C)(C(=O)Nc2cccc(C(C)=O)c2)O3)cc1 (configuration not stated) returned ALOX12 inh inactive, DT40 TDP1 no CPT 16.4µM and TDP1 cell CPT inconclusive.
`CN1/C(=C/C=C(/C#N)C(N)=O)C(C)(C)c2ccccc21` gave ELG1 repair inh inactive, ALOX12 inh inactive, DT40 TDP1 no CPT 3.26µM, RORgamma inh inactive, Gal4-VP16 FLuc inactive and TDP1 cell CPT 2.59µM.
COc1ccc(-c2cc(C(F)(F)F)nc(SCC(=O)NCCc3ccc(OC)c(OC)c3)n2)cc1 was read as ALOX12 inh inactive, DT40 TDP1 no CPT 20.6µM and TDP1 cell CPT 20.6µM.
Screening COC(=O)c1noc(-c2ccc(Cl)cc2)n1 returned ALOX12 inh inactive.
